Read-out in assay [1]: ABC Transporter (ABCB1), ABCB1 (gene 5243)
Put plainly: CLD_ABCB1_6hr: CellzDirect (CLD) Gene Expression Assay for ABC Transporter (ABCB1) at 6 hours (AID 2283659).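 Further: hits raise ABCB1 transcript above the DMSO vehicle baseline.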 In short, it runs like this:
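ABCB1 transcript measured by quantitative nuclease protection assay, chemiluminescent read-out, 6 h after dosing human hepatocyte cultures (0.2% DMSO vehicle, daily redosing). Activity fitted as increase over DMSO baseline; cytotoxicity flagged by phase-contrast morphology.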

Read-out in assay [2]: Broad substrate specificity ATP-binding cassette transporter ABCG2 (Homo sapiens) (UniProt Q9UNQ0)
Put plainly: CLD_ABCG2_6hr: CellzDirect (CLD) Gene Expression Assay for ABC Transporter (ABCG2) at 6 hours (AID 2283660). In short, it runs like this: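 ABCG2 mRNA induction measured by qNPA chemiluminescence in human primary hepatocyte cultures, 6 h post-dose. Chemicals tested at several concentrations against a 0.2% DMSO vehicle; positive-direction fit relative to DMSO.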

Read-out in assay [3]: xenobiotic metabolism (CYP1A1), CYP1A1 (gene 1543)
The assay can be described thus: CLD_CYP1A1_6hr: CellzDirect (CLD) Gene Expression Assay for xenobiotic metabolism (CYP1A1) at 6 hours (AID 2283661).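 On AC50: potency for transcript induction above DMSO vehicle baseline.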 In short, it runs like this: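 Read-out 6 h post-dose: qNPA chemiluminescent quantitation of transcript induction against 0.2% DMSO. Cells were cultured primary human hepatocytes from two separate donor preparations; phase-contrast morphology annotated apparent cytotoxicity.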

Read-out in assay [4]: glucuronosyltransferase (UGT1A1), UGT1A1 (gene 54658)
Put plainly: CLD_UGT1A1_6hr: CellzDirect (CLD) Gene Expression Assay for glucuronosyltransferase (UGT1A1) at 6 hours (AID 2283672). In a few lines:
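UGT1A1 mRNA induction, read by quantitative nuclease protection assay, 6 h after dosing primary human hepatocytes (two donors, 0.2% DMSO vehicle). Gain of signal fitted relative to vehicle.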

A short description of assay [5]: CCTE_Padilla_ZF_144hpf_TERATOSCORE: (Legacy) CCTE's 144 Hour Post-fertilization zebrafish Assay Teratoscore, Padilla Lab (AID 2283679; active means hit-call score of the fitted dose curve at least 0.9, where 1 is the maximum; inactive means score below 0.9;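 on AC50: zebrafish embryos with chorions exposed by immersion from 6-8 hpf to 5 dpf with daily renewal; teratogenicity score from eye scoring of death hatching and malformations at 144 hpf; higher score means more developmental defects relative to DMSO baseline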). In short, it runs like this:
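Larvae scored by eye at 144 hpf for death, hatching and malformations after a day in clean Hanks'. Before that, daily-renewed exposure at 80 uM (0.4% DMSO, 26C) from roughly 6-8 hpf through 5 dpf, 4 embryos per chemical.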

Read-out in assay [6]: HMG-CoA synthase (HMGCS2), HMGCS2 (gene 3158)
The assay can be described thus: CLD_HMGCS2_6hr: CellzDirect (CLD) Gene Expression Assay for HMG-CoA synthase (HMGCS2) at 6 hours (AID 2283682).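 Further: actives raise HMGCS2 transcript above the 0.2% DMSO vehicle baseline.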 In a few lines: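 HMGCS2 transcript induction read by quantitative nuclease protection with chemiluminescence, 6 h after dosing of primary human hepatocytes. Baseline was 0.2% DMSO vehicle; phase-contrast morphology gave a yes/no cytotoxicity annotation.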

The subject of assay [7] is Thyroperoxidase (TPO), gene 54314. The assay can be described thus: CCTE_Simmons_AUR_rTPO: CCTE's Amplex UltraRed Assay for Thyroperoxidase (TPO) Inhibition, Simmons Lab (AID 2283662).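 Further: potency for loss of signal meaning inhibition of peroxidase activity.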 In short, it runs like this:
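Rat thyroid microsomal TPO + 25 uM AUR in 200 mM K phosphate; cpd 5 nM–87.5 uM [final], 8 conc, 0.5% DMSO; 300 uM H2O2 starts rxn; 37C dark 30 min; endpoint FI 544/590 nm; n=3.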

Assay [8] can be described thus: Tanguay_ZF_120hpf_TR_legacy: (Legacy) Oregon State University Tanguay Lab 120 Hour Post-fertilization zebrafish Assay for Touch Response (AID 2283667). In a few lines:
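Binary touch-response endpoint in larvae at 120 hpf after static waterborne exposure from embryo stage (28°C, 0.64% DMSO vehicle, 5 uM trimethyltin chloride as positive control); embryos dead at 24 or 120 hpf excluded; fitted as gain versus DMSO.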

Read-out in assay [9]: sulfotransferase (SULT2A), SULT2A1 (gene 6822)
The assay can be described thus: CLD_SULT2A_6hr: CellzDirect (CLD) Gene Expression Assay for sulfotransferase (SULT2A) at 6 hours (AID 2283669).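 Further: hits raise transcript level above the DMSO vehicle baseline.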 In short, it runs like this: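 Measured 6 h after dosing, SULT2A1 mRNA in human hepatocyte lysates was quantified by S1 nuclease protection with chemiluminescent detection. Increases fitted against 0.2% DMSO vehicle baseline; phase-contrast cytotoxicity recorded yes/no.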

Read-out in assay [10]: xenobiotic metabolism (CYP1A1), CYP1A1 (gene 1543)
Put plainly: CLD_CYP1A1_24hr: CellzDirect (CLD) Gene Expression Assay for xenobiotic metabolism (CYP1A1) at 24 hours (AID 2283673). In short, it runs like this: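 Transcript levels were read at 24 h by qNPA chemiluminescence in human liver primary cells. Cells got daily fresh dosing at multiple concentrations (vehicle 0.2% DMSO). Induction fitted upward against DMSO; phase-contrast cytotoxicity annotated.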

Read-out in assay [11]: Glyceraldehyde-3-phosphate dehydrogenase (Homo sapiens) (UniProt P04406)
Put plainly: CLD_GAPDH_6hr: CellzDirect (CLD) Gene Expression Assay for Baseline Control (Glyceraldehyde 3-phosphate dehydrogenase) at 6 hours (AID 2283681).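 Further: active means increased signal relative to DMSO vehicle.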 In a few lines:
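GAPDH baseline-control readout from qNPA (S1 nuclease digestion, probe hybridization, chemiluminescence) in lysates of cultured human hepatocytes harvested 6 h post-dosing. Chemicals tested at multiple concentrations versus 0.2% DMSO vehicle; microscopy-based cytotoxicity flagged yes/no.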

Read-out in assay [12]: xenobiotic metabolism (CYP1A2), CYP1A2 (gene 1544)
Put plainly: CLD_CYP1A2_6hr: CellzDirect (CLD) Gene Expression Assay for xenobiotic metabolism (CYP1A2) at 6 hours (AID 2283663).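 Further: potency is for induction meaning a rise in mRNA above DMSO.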 In a few lines: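 mRNA levels quantified by quantitative nuclease protection assay with chemiluminescence, 6 h after dosing human primary hepatocyte cultures (two donors) across several concentrations, vehicle 0.2% DMSO. Induction fitted upward versus DMSO; phase-contrast cytotoxicity annotated.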

Assay [13] is described as follows: CLD_ACTIN_6hr: CellzDirect (CLD) Gene Expression Assay for Baseline Control (Actin) at 6 hours (AID 2283676).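 Further: active means increased actin mRNA relative to DMSO vehicle.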 In short, it runs like this: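 Baseline actin transcript level measured by qNPA (S1 nuclease protection, chemiluminescence) in human hepatocyte cultures 6 h after chemical exposure; 0.2% DMSO vehicle as reference, cytotoxicity noted from morphology.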

Read-out in assay [14]: Cytochrome P450 2B6 (Homo sapiens) (UniProt P20813)
The assay can be described thus: CLD_CYP2B6_6hr: CellzDirect (CLD) Gene Expression Assay for xenobiotic metabolism (CYP2B6) at 6 hours (AID 2283677).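 Further: actives raise CYP2B6 transcript above DMSO baseline so AC50 marks an inducer.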 In a few lines:
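CYP2B6 transcript levels, read by chemiluminescent qNPA, were fitted for increase versus DMSO baseline; cultured human liver hepatocytes from two donor preparations were harvested 6 h after exposure to test chemicals at multiple concentrations.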

Read-out in assay [15]: Cytochrome P450 3A4 (Homo sapiens) (UniProt P08684)
The assay can be described thus: CLD_CYP3A4_6hr: CellzDirect (CLD) Gene Expression Assay for xenobiotic metabolism (CYP3A4) at 6 hours (AID 2283680). In a few lines:
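CYP3A4 mRNA induction, 6 h after dosing of cultured primary human hepatocytes from two donors, read by quantitative nuclease protection (qNPA, chemiluminescence). Vehicle 0.2% DMSO as baseline; morphology-based cytotoxicity annotated yes/no.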

Results filed as inconclusive are left out. Active and inactive are the calls of the source. How the source made its calls, unless noted: active means hit-call score of the fitted dose curve at least 0.9, where 1 is the maximum; inconclusive means response in the unintended direction; inactive means score below 0.9.

Chain of Broad substrate specificity ATP-binding cassette transporter ABCG2 (Homo sapiens) (Q9UNQ0 whole entry, looked up): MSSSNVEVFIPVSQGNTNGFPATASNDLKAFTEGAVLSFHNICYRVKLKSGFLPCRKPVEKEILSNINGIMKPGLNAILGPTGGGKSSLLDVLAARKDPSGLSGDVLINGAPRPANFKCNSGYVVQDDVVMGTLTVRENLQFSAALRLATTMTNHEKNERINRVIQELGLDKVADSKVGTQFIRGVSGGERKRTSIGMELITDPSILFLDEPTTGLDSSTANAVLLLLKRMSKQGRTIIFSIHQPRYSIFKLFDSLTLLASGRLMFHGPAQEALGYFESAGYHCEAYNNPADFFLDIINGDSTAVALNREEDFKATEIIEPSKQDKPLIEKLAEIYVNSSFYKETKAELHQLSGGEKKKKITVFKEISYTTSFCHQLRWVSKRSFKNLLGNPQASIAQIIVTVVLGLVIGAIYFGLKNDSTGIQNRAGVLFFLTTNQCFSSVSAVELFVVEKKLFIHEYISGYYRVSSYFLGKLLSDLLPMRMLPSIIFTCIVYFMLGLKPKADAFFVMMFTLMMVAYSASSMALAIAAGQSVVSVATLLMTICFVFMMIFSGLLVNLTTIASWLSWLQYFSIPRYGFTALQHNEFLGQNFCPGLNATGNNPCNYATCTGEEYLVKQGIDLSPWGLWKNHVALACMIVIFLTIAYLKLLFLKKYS
Chain of Glyceraldehyde-3-phosphate dehydrogenase (Homo sapiens) (P04406 whole entry, looked up): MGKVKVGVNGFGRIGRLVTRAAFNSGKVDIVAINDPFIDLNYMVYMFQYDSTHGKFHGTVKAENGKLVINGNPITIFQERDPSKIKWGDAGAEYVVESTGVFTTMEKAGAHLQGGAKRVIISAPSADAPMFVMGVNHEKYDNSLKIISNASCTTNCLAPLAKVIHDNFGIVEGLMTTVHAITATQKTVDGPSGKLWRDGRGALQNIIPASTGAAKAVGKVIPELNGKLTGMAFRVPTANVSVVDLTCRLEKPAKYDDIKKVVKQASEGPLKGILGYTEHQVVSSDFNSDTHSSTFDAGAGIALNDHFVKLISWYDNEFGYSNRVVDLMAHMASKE
Chain of Cytochrome P450 3A4 (Homo sapiens) (P08684 whole entry, looked up): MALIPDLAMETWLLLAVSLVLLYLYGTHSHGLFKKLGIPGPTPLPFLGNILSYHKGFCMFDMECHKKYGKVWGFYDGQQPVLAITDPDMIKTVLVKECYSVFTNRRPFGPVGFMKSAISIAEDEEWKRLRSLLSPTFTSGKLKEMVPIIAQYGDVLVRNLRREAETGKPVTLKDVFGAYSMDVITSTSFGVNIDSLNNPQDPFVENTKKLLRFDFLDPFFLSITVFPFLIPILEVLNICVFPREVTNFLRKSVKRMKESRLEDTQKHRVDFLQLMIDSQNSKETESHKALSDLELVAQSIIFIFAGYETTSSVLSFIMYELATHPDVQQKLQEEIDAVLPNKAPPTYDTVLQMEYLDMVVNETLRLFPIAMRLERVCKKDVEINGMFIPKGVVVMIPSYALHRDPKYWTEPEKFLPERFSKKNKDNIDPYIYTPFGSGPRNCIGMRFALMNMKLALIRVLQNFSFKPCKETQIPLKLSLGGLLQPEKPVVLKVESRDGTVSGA

For `CCCN(CC)CC1COC2(CCC(C(C)(C)C)CC2)O1` (stereo not given), the result in assay [1], in assay [2], in [3], in [4] and in assay [6] was inactive. The AC50 in assay [5] is 62.9 µM (active).

Take `CCOP(=O)(OCC)Oc1nc(Cl)c(Cl)cc1Cl`: the call in assay [1], in assay [2], in assay [8], in assay [9], in assay [4] and in assay [10] was inactive. Besides, in [11], the outcome was inactive. For the same molecule, the AC50 in assay [3] is 3.92 µM (active); in assay [7] it was 29 µM (active); in assay [5], 0.485 µM (active).

With `CC1(C)C(C=C(Cl)Cl)C1C(=O)OC(C#N)c1cccc(Oc2ccccc2)c1` (stereo not given), the call in assay [1], in assay [2], in assay [8], in assay [9], in assay [4] and in assay [6] was inactive. Further, the concentration at half-maximal activity (AC50) is 2.78 µM (active) in assay [3], 2.15 µM (active) in assay [12] and 0.284 µM (active) in assay [5].

For the molecule `COP(=S)(OC)SCn1nnc2ccccc2c1=O`, the outcome in assay [1], in [2], in assay [8], in assay [9] and in assay [11] was inactive. The half-maximal activity concentration (AC50) in assay [3] is 6.49 µM (active); in assay [7] it was 6.68 µM (active); in [4] it was 1.73 µM (active); in assay [5] it was 15.2 µM (active).

Consider `Cc1nc(N(C)C)nc(OC(=O)N(C)C)c1C`, for which the molecule was called inactive in assay [1], in assay [2], in assay [8], in assay [4], in [13] and in assay [5]. Moreover, the values for the AC50 in assay [3] and in [12] were 4.32 µM (active) and 3.8 µM (active), respectively.

In the case of `CC(C)N1C(=O)N(c2ccccc2)CSC1=NC(C)(C)C`, the result in assay [1], in [2], in [3], in assay [8] and in [4] was inactive. The AC50 in assay [5] was 1.48 µM (active).

On to `CC1(C)CON(Cc2ccccc2Cl)C1=O`, for which the outcome in [1], in assay [2], in assay [3], in assay [8], in assay [4] and in assay [5] was inactive. Further, the molecule was classed as inactive in assay [11] and in assay [6].

As to `OC(c1ccc(Cl)cc1)(c1ccc(Cl)cc1)C(Cl)(Cl)Cl`, the call in [1], in assay [2], in assay [3], in assay [8], in assay [9] and in [4] was inactive. Further, the molecule was called inactive in [11]. Further, the half-maximal activity concentration (AC50) in assay [7] was 43.8 µM (active); in assay [14], 3.96 µM (active); in assay [5] it was 12 µM (active); in assay [15], 3.68 µM (active).

Regarding `CC(C)Nc1nc(Cl)nc(NC(C)C)n1`, the result in assay [1], in [2], in assay [8], in assay [4] and in assay [5] was inactive. Also, the AC50 was 4.73 µM (active) in [3], 11.4 µM (active) in [10] and 2.47 µM (active) in [14].

Turning to `Nc1c(Cl)c(F)nc(OCC(=O)O)c1Cl`, the call in assay [1], in assay [2], in assay [3], in [8], in assay [10] and in assay [14] was inactive. In addition, the molecule was classed as inactive in assay [5] and in assay [11].

On to `Cc1c(COC(=O)[C@@H]2[C@H](/C=C(\Cl)C(F)(F)F)C2(C)C)cccc1-c1ccccc1`, for which the call in assay [1], in [2], in assay [3], in [8] and in [4] was inactive. In addition, the AC50 in assay [5] is 0.623 µM (active); in assay [15] it was 3.44 µM (active).

The record behind these values is PubChem BioAssay (EPA / NIEHS).
